In the library only some 2.7% were active in any assay of this set; here they are far more common.
HSP90 refold inh – inhibitors of HSP90 luciferase refolding in rabbit reticulocyte lysate; luciferase refolding luminescence, 3 h; inhibition, % at 5.6 µM; 290,000 compounds, 0.91% hits; AID 1789;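 active means inhibition above the screen-wide mean plus 3 SD, computed separately per campaign, cut at about 16% in these data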;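 further: inhibitors lower the luminescence because luciferase stays unfolded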
SENP8 block-1 – inhibitors of human SENP8 protease; recombinant SENP8, Nedd8 substrate fluorescence; AID 602440; 360,000 compounds, 0.64% hits; Q96LD8; inhibition, % at 20 µM; in the data active means inhibition mostly above about 40%, no sharp cut-off; inactive means mostly below about 27%
Target sequence (Q96LD8 whole entry, looked up): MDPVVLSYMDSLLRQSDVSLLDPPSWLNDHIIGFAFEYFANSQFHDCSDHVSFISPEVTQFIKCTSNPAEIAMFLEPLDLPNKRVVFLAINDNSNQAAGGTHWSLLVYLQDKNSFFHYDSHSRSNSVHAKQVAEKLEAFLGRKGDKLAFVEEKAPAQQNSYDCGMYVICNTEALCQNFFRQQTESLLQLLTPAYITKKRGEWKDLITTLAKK
SENP7 block – inhibitors of human SENP7 protease | Q9BQF6 | recombinant SENP7, Z-RLRGG-aminoluciferin luminescence, 40 min | inhibition, % at 5 µM | 330,000 compounds, 1.5% hits;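 active means inhibition above about 50% at the single test dose, limit read from the data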
SENP8 block-2 – SENP8 protease inhibition; Q96LD8; purified SENP8, Z-RLRGG-aminoluciferin cleavage, luminescence; inhibition, % at 10 µM; 330,000 compounds, 1.2% hits; AID 2540; in the data active means inhibition above about 50%
SENP6 inh – inhibitors of human SENP6 protease; Q9GZR1; Recombinant SENP6 catalytic domain, aminoluciferin luminescence; inhibition, % at 10 µM; 330,000 compounds, 1.8% hits; AID 2599;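 active means inhibition above about 50% at the single tested dose, limit read from the data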
Target sequence (Q9GZR1 628-1112 limits assumed): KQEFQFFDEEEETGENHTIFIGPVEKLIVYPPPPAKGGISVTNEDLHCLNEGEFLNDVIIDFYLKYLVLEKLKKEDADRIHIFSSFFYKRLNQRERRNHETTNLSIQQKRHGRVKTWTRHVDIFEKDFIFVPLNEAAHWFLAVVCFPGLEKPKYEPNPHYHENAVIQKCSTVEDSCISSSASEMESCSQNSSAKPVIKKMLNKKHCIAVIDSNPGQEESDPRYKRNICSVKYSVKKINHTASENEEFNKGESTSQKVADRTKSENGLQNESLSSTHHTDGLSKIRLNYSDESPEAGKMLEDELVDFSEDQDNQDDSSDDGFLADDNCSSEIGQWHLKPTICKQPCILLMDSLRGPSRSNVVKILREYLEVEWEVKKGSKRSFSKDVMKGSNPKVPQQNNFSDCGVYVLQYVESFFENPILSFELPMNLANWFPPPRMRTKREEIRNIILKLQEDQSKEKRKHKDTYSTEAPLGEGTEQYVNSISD
SENP8 conf – SENP8 (human) inhibition, single concentration confirmation. shares compounds with SENP8 block-1. purified SENP8, Nedd8-AMC/pro-Nedd8 cleavage fluorescence, 30 min. inhibition, % at 25 µM. 1,400 compounds, 15% hits. AID 624319; in the data active means inhibition mostly above about 39%, no sharp cut-off; inactive means mostly below about 34%
Of the large screens only hits and unclear results are named; the others gave an inactive call (follow-up assays come after a bar, where shown).

O=C(NCCN1CCOCC1)c1ccc([N+](=O)[O-])cc1[N+](=O)[O-]	SENP8 block-1 46 | SENP8 conf inactive
CCOC(=O)NC(=O)CSc1ccccn1	none
CNC(=O)N(c1ccccc1)c1ccccc1	SENP8 block-1 43.1 | SENP8 conf inactive
CC1CN(N=Cc2ccc([N+](=O)[O-])o2)C(=N)O1 (configuration not stated)	SENP8 block-1 48.1 (no result: HSP90 refold inh, SENP7 block, SENP8 block-2, SENP6 inh) | SENP8 conf inactive
CC1=NN(c2ccccc2)C(=O)C1C(=S)SC1CC(=O)NC1=O (configuration not stated)	SENP8 block-1 44.9 (no result: HSP90 refold inh, SENP7 block, SENP8 block-2, SENP6 inh) | SENP8 conf inactive
C(=C\c1nc(-c2ccncc2)no1)/c1ccccc1	none
Cc1nc(N2CCOCC2)nc(Oc2ccccc2F)c1[N+](=O)[O-]	SENP8 block-1 41 | SENP8 conf inactive
CC(C)OCC1CC(CC(=O)NC(=S)Nc2cccc([N+](=O)[O-])c2)C(=O)O1 (configuration not stated)	none
O=C(O)c1c(N2CCCCC2)ccc([N+](=O)[O-])c1N1CCCCC1	SENP8 block-1 40 | SENP8 conf inactive
Cc1ccc([N+](=O)[O-])cc1NC(=S)NCCc1ccccc1	none
CCc1ccc2c(c1)c1nc(C)sc1n2CC	SENP8 block-1 96 | SENP8 conf inactive
Cc1ccc(NC2CNC(=O)NC2=O)cc1C (configuration not stated)	none (no result: HSP90 refold inh, SENP7 block, SENP8 block-2, SENP6 inh)
COC(=O)c1ccc(N/C=C\C(=O)c2ccc3c(c2)OCO3)cc1	none
Cc1nnc(NC(=O)c2cccc(F)c2)s1	none
COc1ccc(NCc2nnc(SCC(=O)Nc3ccccc3OC)o2)cc1	SENP8 block-1 46 | SENP8 conf inactive
COc1ccc(CNC(=O)c2ccc(NC(=O)CC3SC(N4CCCCC4)=NC3=O)cc2)cc1 (configuration not stated)	none
CCN(CC(=O)Nc1ccc2c(c1)OCCO2)CC(=O)Nc1ccc2c(c1)OCO2	none
Cc1nnsc1C(=O)Nc1ccc(Cl)cc1	none
Cn1cnnc1SCC(=O)Nc1ccccc1Sc1ccccc1	none (no result: HSP90 refold inh)
COc1ccc(C(=O)O/N=C(/c2ccccc2)c2ccncc2)cc1	none
O=C1SCCN1N=Cc1ccc([N+](=O)[O-])o1	SENP8 block-1 55.1 (no result: HSP90 refold inh, SENP7 block, SENP8 block-2, SENP6 inh) | SENP8 conf inactive
COc1cc(/C=C2/SC(=S)NC2=O)ccc1OS(=O)(=O)c1ccc(C)cc1	none
CCOC(=O)c1sc(=S)n(-c2cc(OC)ccc2OC)c1N	SENP8 block-1 40 | SENP8 conf inactive
Cc1ccc(Nc2nc(N)c([N+](=O)[O-])c(N3CCOCC3)n2)cc1C	SENP8 block-1 41 | SENP8 conf inactive
NC(=NC1CCCCC1)c1ccc([N+](=O)[O-])cc1	SENP8 block-1 42 | SENP8 conf inactive
O=C1O[C@@H]([C@H](O)CO)C(O)=C1O	SENP8 block-1 40.4 (no result: HSP90 refold inh) | SENP8 conf inactive
O=C(NCC1CCCO1)c1csc(Nc2cccc3ccccc23)n1 (configuration not stated)	none
Cc1ccc(NC(=O)COc2ccc(-n3cnnn3)cc2)cc1C	none
C#CCOCCOCCOCCNc1nc(N2CCN(C(=O)[C@H](CCCCN)n3cc(CN)nn3)CC2)nc(N2CCN(C(=O)[C@H](CCCCN)n3cc([C@@H](N)CC(N)=O)nn3)CC2)n1	SENP8 block-1 40 (no result: HSP90 refold inh, SENP7 block, SENP8 block-2, SENP6 inh) | SENP8 conf inactive
COc1ccc(C2c3[nH]c4ccccc4c3C[C@H]3C(=O)N(c4ccccc4C(=O)N4CCC[C@H]4C(=O)O)C(=O)N23)cc1 (some centres not stated)	SENP8 block-1 42 | SENP8 conf inactive
CCNC(=S)NNc1ccccc1	SENP8 block-1 43 | SENP8 conf inactive
COc1ccc(-c2cc(=O)n(CCC#N)[nH]2)cc1	HSP90 refold inh 65, SENP8 block-1 43 | SENP8 conf inactive
CC(C)C1Cc2c(sc3ncnc(NN)c23)CO1 (configuration not stated)	SENP8 block-1 41.7 | SENP8 conf inactive
CCOC(=O)C1=C(C)NC(=O)NC1c1ccc(OCCO)c(OC)c1 (configuration not stated)	SENP8 block-1 40 | SENP8 conf inactive
Cc1cc2ccccc2c(=O)n1CC(=O)NCC(=O)N(C)Cc1ccccc1	none
CC1(C)C(=O)C=CC(=O)C(C)(C)C(=O)C=CC(=O)C(C)(C)C2=CC=C(O2)C(C)(C)C(=O)C=CC1=O	SENP8 block-1 48 (no result: HSP90 refold inh, SENP7 block, SENP8 block-2, SENP6 inh) | SENP8 conf inactive
[O-]C1=N/[N+](=C/c2ccccc2Cl)CC1	SENP8 block-1 50 | SENP8 conf inactive
CC(=O)C1=C(C)NC(C)=C(C(C)=O)C1c1ccccc1	SENP8 block-1 41.2 | SENP8 conf inactive
O=[N+]([O-])c1ccc(N/N=C/c2sc(N3CCOCC3)nc2-c2ccccc2)c(S(=O)(=O)Nc2ccccc2Cl)c1	SENP8 block-1 46 (no result: SENP7 block, SENP8 block-2, SENP6 inh) | SENP8 conf inactive
Cc1nnc(SCc2ccccc2)nc1/C=C/NOCc1ccc(Cl)cc1Cl	SENP8 block-1 54 | SENP8 conf inactive
COc1ccc(C(=O)Nc2ccc(NC(=O)c3ccco3)cc2)cc1	none
Cc1ccc(Cc2cnc(NC(=O)/C(C#N)=C/c3ccc(-c4ccccc4[N+](=O)[O-])o3)s2)cc1	SENP8 block-1 46.9 | SENP8 conf inactive
O=C1c2c(O)cc(O)cc2O[C@H](c2ccc(O)cc2)[C@H]1O	SENP8 block-1 62 (no result: HSP90 refold inh) | SENP8 conf inactive
COC(=O)c1sc(NC(=O)COc2cccc(C)c2)nc1C	none
COc1ccc(C(=O)Nc2cccc(-c3ccc(N4CCOCC4)nn3)c2)cc1OC	none (no result: HSP90 refold inh)
CCc1ccc(NC(=O)c2n[nH]c(=O)c3ccccc23)cc1	none
CCNc1nc(NC(C)C)nc(N(C#N)C(C)C(=O)N(C)C)n1 (configuration not stated)	SENP8 block-1 45 | SENP8 conf inactive
N#C/C(=C\c1ccc([N+](=O)[O-])cc1)c1ccccn1	none
COc1ccc(C(=O)OCCCN(C)C)cc1OC	SENP8 block-1 41 | SENP8 conf inactive
O=C(CN1C(=O)c2ccccc2S1(=O)=O)NCc1ccccc1Cl	none
COc1ccc(C=CC(=O)c2ccc([N+](=O)[O-])cc2)cc1	none (no result: HSP90 refold inh, SENP7 block, SENP8 block-2, SENP6 inh)
C=CCSc1nnc(C)c(/C=C/Nc2ccc(Cl)cc2)n1	none
O=[N+]([O-])c1ccccc1CNCCO	none (no result: HSP90 refold inh)
COc1ccc(NC(=O)NNc2cc(N3CCOCC3)nc(N3CCOCC3)n2)cc1	SENP8 block-1 44 | SENP8 conf inactive
